Data published in PubChem BioAssay (EPA / NIEHS).
Records with an inconclusive call do not appear. Active and inactive are the calls of the source. The calls were made as follows, unless noted: active = hit-call score of the fitted dose curve at least 0.9, where 1 is the maximum; inactive = score below 0.9.

Legend:
[1] = target: Transcription factor E2F1 (Homo sapiens) (UniProt Q01094); assay: ATG_E2F_CIS: Attagene CIS-FACTORIAL HepG2 Assay for human E2F Transcription Factor 1 (AID 2282935); conditions: HepG2 Attagene cis-reporter, E2F reporter RNA transcripts; actives raise or lower the signal
Method in brief: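 Endogenous E2F1 activity read through cis-promoter reporter units transfected into HepG2. After 24 h compound treatment, reporter mRNA measured by RT-PCR, HpaI digestion and capillary electrophoresis. Bidirectional fit versus DMSO.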

[2] = ATG_M_61_CIS: Attagene CIS-FACTORIAL HepG2 Assay for M61 Transcription Factor (Internal Marker) (AID 2282937); conditions: HepG2 Attagene CIS-FACTORIAL M61 internal marker reporter; actives raise or lower the signal
Method in brief: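 Transfect HepG2 with MRTUs; dose 24 h; isolate RNA; reverse-transcribe with DNase I treatment; PCR-amplify, FAM-label and cut with HpaI for 2 h at 37 C; resolve by CE. Bidirectional fitting against DMSO.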

[3] = ATG_GRE_CIS: Attagene CIS-FACTORIAL HepG2 Assay for human Glucocorticoid Response Elements (GRE) (AID 2282947); conditions: HepG2 GRE cis-reporter, Attagene multiplex mRNA; actives raise or lower the signal
Method in brief: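 Transiently transfected HepG2 cells carrying GRE cis-reporter units (endogenous TF activity) dosed 24 h; reporter mRNA quantified by RT-PCR, 6-FAM labelling, HpaI digestion and capillary electrophoresis. Bidirectional fit versus DMSO baseline.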

[4] = ATG_ISRE_CIS: Attagene CIS-FACTORIAL HepG2 Assay for human Interferon Regulatory Factor 1 (IRF1) binding to an Interferon-Stimulated Response Element (ISRE) (AID 2282948); conditions: HepG2 ISRE cis-reporter (Attagene), mRNA transcription readout; actives raise or lower the signal
Method in brief: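 Quantitation relies on labelled RT-PCR fragments separated by capillary electrophoresis. Human HepG2 cells bearing cis-promoter reporter constructs were treated 24 h; DMSO served as baseline for bidirectional fitting.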

[5] = target: Hypoxia-inducible factor 1-alpha (Homo sapiens) (UniProt Q16665); assay: ATG_HIF1a_CIS: Attagene CIS-FACTORIAL HepG2 Assay for human Hypoxia Inducible Factor 1 (HIF1A) (AID 2282951); conditions: HepG2 Attagene cis-factorial HIF1a reporter transcription; actives raise or lower the signal
Method in brief: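 After 24 h chemical exposure of reporter-transfected HepG2 cells, reporter cDNA was PCR-amplified, labelled by 6-FAM primer extension (2 min 95 C, 20 s 68 C, 10 min 72 C), HpaI-cut (2 h, 37 C) and analysed by CE.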

[6] = target: Hepatocyte nuclear factor 6 (Homo sapiens) (UniProt Q9UBC0); assay: ATG_HNF6_CIS: Attagene CIS-FACTORIAL HepG2 Assay for human Hepatocyte Nuclear Factor 6 (HNF6) (AID 2282952); conditions: HepG2 Attagene cis-factorial HNF6 reporter transcription; actives raise or lower the signal
Method in brief: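 Cells are HepG2 carrying transiently transfected cis-promoter reporter units. Treatment lasts 24 h, after which reporter transcripts are reverse-transcribed, amplified, FAM-labelled and sized by capillary electrophoresis. DMSO serves as baseline.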

[7] = target: Heat shock factor protein 1 (Homo sapiens) (UniProt Q00613); assay: ATG_HSE_CIS: Attagene CIS-FACTORIAL HepG2 Assay for human Heat Shock Transcription Factor 1 (HSE) (AID 2282953); conditions: HepG2 HSE cis-reporter, Attagene RNA transcription; actives raise or lower the signal
Method in brief: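 After a 24 h incubation with test chemical, transfected HepG2 cells were harvested for RNA; reporter transcripts were measured by RT-PCR and capillary electrophoresis. Values reflect gain or loss of signal relative to DMSO.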

[8] = ATG_MRE_CIS: Attagene CIS-FACTORIAL HepG2 Assay for human Metal Responsive Element (MRE) (AID 2282954); conditions: HepG2 MRE cis-reporter transcription, Attagene multiplex; actives raise or lower the signal
Method in brief: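 HepG2 cells transiently transfected with cis-element-driven reporter units; mRNA measured 24 h after dosing. Reporter transcripts quantified by RT-PCR, FAM labelling, HpaI digestion and capillary electrophoresis; bidirectional fit versus DMSO.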

[9] = ATG_PBREM_CIS: Attagene CIS-FACTORIAL HepG2 Assay for human Phenobarbital-responsive Enhancer Module (PBREM) (AID 2282955); conditions: HepG2 PBREM cis-reporter, Attagene multiplexed transcription; actives raise or lower the signal
Method in brief: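 Measures endogenous factor action on a phenobarbital-responsive enhancer module. HepG2 transiently carrying cis reporters, 24 h treatment, mRNA read-out by RT-PCR plus capillary electrophoresis.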

[10] = ATG_PPRE_CIS: Attagene CIS-FACTORIAL HepG2 Assay for human Peroxisome Proliferator-activated Response Element (PPRE) (AID 2282958); conditions: HepG2 PPRE cis-element reporter, Attagene transcription factor profiling; actives raise or lower the signal
Method in brief: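 PPRE activity in HepG2: transient cis-reporter transfection, 24 h compound incubation, reporter mRNA by RT-PCR and CE fluorescence; gain/loss fitted against DMSO.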

[11] = ATG_TCF_b_cat_CIS: Attagene CIS-FACTORIAL HepG2 Assay for human T-Cell-Factor with beta-catenin (TCF/b-cat) (AID 2282965); conditions: HepG2 TCF/beta-catenin cis-reporter transcription, actives raise or lower the signal
Method in brief: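 Cells of the HepG2 line carry transiently transfected reporter units whose promoters respond to endogenous factors. Twenty-four hours post-dosing, reporter mRNA induction is measured by fluorescent RT-PCR and capillary electrophoresis, with DMSO as baseline.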

[12] = target: Transcriptional activator Myb (Homo sapiens) (UniProt P10242); assay: ATG_Myb_CIS: Attagene CIS-FACTORIAL HepG2 Assay for human Myeloblastosis (Myb) Proto-Oncogene Transcription Factor (AID 2282986); conditions: HepG2 Attagene CIS-FACTORIAL Myb reporter transcription; actives raise or lower the signal
Method in brief: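 After 24 h of compound dosing, total RNA from transfected HepG2 cells is reverse-transcribed and the reporter sequences amplified, labeled and separated by capillary electrophoresis. Values come from bidirectional fitting against DMSO.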

[13] = target: Nuclear respiratory factor 1 (Homo sapiens) (UniProt Q16656); assay: ATG_NRF1_CIS: Attagene CIS-FACTORIAL HepG2 Assay for human Nuclear Respiratory Factor 1 (NRF1) Orphan Gene (AID 2282987); conditions: HepG2 NRF1 cis-element reporter, Attagene multiplex; actives raise or lower the signal
Method in brief: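 Measured: fluorescent reporter-specific RT-PCR products from transfected HepG2 cells, separated by capillary electrophoresis. Exposure lasted 24 h. Analysis used bidirectional curve fitting with DMSO as negative control.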

[14] = target: Retinoic acid receptor RXR-alpha (Homo sapiens) (UniProt P19793); assay: ATG_RXRa_TRANS: Attagene TRANS-FACTORIAL HepG2 Assay for human Retinoid X Receptor alpha (RXRa) (AID 2283012; active = hit-call score of the fitted dose curve at least 0.9, where 1 is the maximum)
Method in brief: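 HepG2 cells transiently transfected with GAL4-UAS reporter units and chimeric RXRa-Gal4 protein, treated 24 h. Reporter mRNA measured by RT-PCR, fluorescent labelling, HpaI digestion and capillary electrophoresis. Induction fitted against DMSO.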

[15] = target: Cellular tumor antigen p53 (Homo sapiens) (UniProt P04637); assay: TOX21_p53_BLA_p2_ratio: Tox21 HCT-116 p53 Agonism Beta-lactamase Assay, Ratio, Phase 2 (AID 2283592; active = hit-call score of the fitted dose curve at least 0.9, where 1 is the maximum)
Method in brief: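 Human colon HCT116 cells with an inducible p53 beta-lactamase reporter are exposed to test chemicals for 16 h at 37C. Reporter induction is read as the 460/530 nm emission ratio after CCF4-AM loading, normalized to DMSO.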

[16] = target: Cellular tumor antigen p53 (Homo sapiens) (UniProt P04637); assay: TOX21_p53_BLA_p3_ratio: Tox21 HCT-116 p53 Agonism Beta-lactamase Assay, Ratio, Phase 3 (AID 2283596; active = hit-call score of the fitted dose curve at least 0.9, where 1 is the maximum)
Method in brief: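 HCT116 p53-bla cells (4000/well) given compound in DMSO (217-fold dilution) after 5 h, incubated 16 h at 37C. CCF4-AM substrate 2 h at room temperature; 460/530 nm emission ratio, gain fitted against DMSO.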

[17] = target: Cellular tumor antigen p53 (Homo sapiens) (UniProt P04637); assay: TOX21_p53_BLA_p5_ratio: Tox21 HCT-116 p53 Agonism Beta-lactamase Assay, Ratio, Phase 5 (AID 2283599; active = hit-call score of the fitted dose curve at least 0.9, where 1 is the maximum)
Method in brief: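 HCT-116 p53-bla cells (4000/well) plated 5 h, dosed with compound (217-fold DMSO dilution) for 16 h at 37 C; CCF4-AM substrate 2 h at room temperature. Activity is the 460/530 nm emission ratio (405 nm excitation), fitted in gain-of-signal direction versus DMSO.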

[18] = target: Cellular tumor antigen p53 (Homo sapiens) (UniProt P04637); assay: TOX21_p53_BLA_p4_ratio: Tox21 HCT-116 p53 Agonism Beta-lactamase Assay, Ratio, Phase 4 (AID 2283601; active = hit-call score of the fitted dose curve at least 0.9, where 1 is the maximum)
Method in brief: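 HCT-116 p53 beta-lactamase reporter cells (4000/well) preincubated 5 h, then compound (217-fold dilution of DMSO stock) for 16 h at 37C. CCF4-AM substrate added 2 h at room temperature; 460/530 nm emission ratio fitted upward versus DMSO.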

[19] = ATG_M_06_TRANS: Attagene TRANS-FACTORIAL HepG2 Assay for M06 Transcription Factor (Internal Marker) (AID 2282983; active = hit-call score of the fitted dose curve at least 0.9, where 1 is the maximum;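 also: reporter transcript level by RT-PCR then capillary electrophoresis fluorescence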); conditions: HepG2 Attagene TRANS M06 internal marker reporter
Method in brief: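 Internal-marker background readout from a multiplexed TRANS reporter system in HepG2; 24 h dosing; mRNA induction quantified by RT-PCR plus capillary electrophoresis fluorescence; DMSO as negative control and baseline.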

[20] = target: Nuclear receptor subfamily 4 group A member 2 (Homo sapiens) (UniProt P43354); assay: ATG_NURR1_TRANS: Attagene TRANS-FACTORIAL HepG2 Assay for human Nuclear Receptor Related Protein 1 (NURR1) (AID 2282985; active = hit-call score of the fitted dose curve at least 0.9, where 1 is the maximum); conditions: HepG2 Attagene TRANS reporter, mRNA readout
Method in brief: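 HepG2 cells transiently transfected with NURR1-Gal4 chimera and GAL4-UAS reporter units; after 24 hr compound exposure, reporter mRNA quantified by RT-PCR and capillary electrophoresis; gain of signal fitted against DMSO.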

Measured: AC50

Sequence of Hepatocyte nuclear factor 6 (Homo sapiens) (Q9UBC0 whole entry, looked up): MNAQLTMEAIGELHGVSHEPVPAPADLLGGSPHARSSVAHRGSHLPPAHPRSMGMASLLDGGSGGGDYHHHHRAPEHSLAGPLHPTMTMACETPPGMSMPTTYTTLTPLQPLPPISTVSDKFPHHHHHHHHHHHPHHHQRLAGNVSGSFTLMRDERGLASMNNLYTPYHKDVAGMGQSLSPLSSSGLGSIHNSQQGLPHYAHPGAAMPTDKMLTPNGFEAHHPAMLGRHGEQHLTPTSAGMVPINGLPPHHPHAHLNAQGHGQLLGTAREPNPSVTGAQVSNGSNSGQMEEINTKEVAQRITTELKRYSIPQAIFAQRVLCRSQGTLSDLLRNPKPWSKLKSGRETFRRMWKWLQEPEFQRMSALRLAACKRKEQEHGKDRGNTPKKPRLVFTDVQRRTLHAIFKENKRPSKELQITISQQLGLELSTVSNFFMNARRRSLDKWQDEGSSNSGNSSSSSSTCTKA
Sequence of Nuclear receptor subfamily 4 group A member 2 (Homo sapiens) (P43354 whole entry, looked up, the tested form may be a part): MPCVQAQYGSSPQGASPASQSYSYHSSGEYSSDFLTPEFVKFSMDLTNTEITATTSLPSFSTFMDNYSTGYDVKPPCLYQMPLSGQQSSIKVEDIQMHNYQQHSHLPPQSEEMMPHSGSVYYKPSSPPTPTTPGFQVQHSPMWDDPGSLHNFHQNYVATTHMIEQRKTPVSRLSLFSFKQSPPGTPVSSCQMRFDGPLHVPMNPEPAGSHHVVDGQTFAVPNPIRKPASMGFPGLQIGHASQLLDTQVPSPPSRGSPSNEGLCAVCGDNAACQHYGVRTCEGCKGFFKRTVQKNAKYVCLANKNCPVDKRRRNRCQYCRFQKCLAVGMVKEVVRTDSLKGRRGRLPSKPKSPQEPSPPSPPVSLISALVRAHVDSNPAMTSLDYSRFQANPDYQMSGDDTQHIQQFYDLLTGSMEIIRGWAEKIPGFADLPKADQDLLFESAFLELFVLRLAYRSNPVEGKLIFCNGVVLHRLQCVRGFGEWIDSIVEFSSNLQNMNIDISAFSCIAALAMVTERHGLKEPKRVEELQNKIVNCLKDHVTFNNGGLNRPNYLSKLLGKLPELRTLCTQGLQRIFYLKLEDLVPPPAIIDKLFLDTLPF
Sequence of Transcriptional activator Myb (Homo sapiens) (P10242 whole entry, looked up): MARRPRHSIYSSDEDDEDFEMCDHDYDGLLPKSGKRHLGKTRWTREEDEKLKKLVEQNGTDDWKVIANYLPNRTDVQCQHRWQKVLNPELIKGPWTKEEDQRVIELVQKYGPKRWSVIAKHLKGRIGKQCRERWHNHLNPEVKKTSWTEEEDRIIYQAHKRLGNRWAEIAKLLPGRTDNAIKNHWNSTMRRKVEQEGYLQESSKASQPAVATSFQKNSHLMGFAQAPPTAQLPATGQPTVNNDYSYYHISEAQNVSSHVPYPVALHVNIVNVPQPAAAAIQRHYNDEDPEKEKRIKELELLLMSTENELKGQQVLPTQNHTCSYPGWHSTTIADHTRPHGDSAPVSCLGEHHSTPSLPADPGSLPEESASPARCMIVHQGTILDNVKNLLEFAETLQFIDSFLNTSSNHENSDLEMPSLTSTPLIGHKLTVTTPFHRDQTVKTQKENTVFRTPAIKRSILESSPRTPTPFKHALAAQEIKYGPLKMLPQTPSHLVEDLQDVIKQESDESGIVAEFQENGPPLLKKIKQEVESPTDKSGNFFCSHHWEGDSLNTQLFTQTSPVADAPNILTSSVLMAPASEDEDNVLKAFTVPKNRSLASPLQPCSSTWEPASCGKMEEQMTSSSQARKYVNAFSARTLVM
Sequence of Transcription factor E2F1 (Homo sapiens) (Q01094 whole entry, looked up): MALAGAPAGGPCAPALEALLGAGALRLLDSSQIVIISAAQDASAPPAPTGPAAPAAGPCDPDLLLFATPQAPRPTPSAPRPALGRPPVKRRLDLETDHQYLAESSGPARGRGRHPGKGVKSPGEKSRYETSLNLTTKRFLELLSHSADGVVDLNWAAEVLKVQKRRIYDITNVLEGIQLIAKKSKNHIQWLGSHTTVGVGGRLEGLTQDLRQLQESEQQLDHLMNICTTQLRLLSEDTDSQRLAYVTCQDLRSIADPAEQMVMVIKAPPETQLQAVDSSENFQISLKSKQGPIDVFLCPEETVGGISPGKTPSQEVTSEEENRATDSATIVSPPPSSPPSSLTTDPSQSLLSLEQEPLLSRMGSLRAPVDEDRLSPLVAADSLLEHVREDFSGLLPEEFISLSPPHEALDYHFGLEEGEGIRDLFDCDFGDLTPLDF
Sequence of Hypoxia-inducible factor 1-alpha (Homo sapiens) (Q16665 whole entry, looked up): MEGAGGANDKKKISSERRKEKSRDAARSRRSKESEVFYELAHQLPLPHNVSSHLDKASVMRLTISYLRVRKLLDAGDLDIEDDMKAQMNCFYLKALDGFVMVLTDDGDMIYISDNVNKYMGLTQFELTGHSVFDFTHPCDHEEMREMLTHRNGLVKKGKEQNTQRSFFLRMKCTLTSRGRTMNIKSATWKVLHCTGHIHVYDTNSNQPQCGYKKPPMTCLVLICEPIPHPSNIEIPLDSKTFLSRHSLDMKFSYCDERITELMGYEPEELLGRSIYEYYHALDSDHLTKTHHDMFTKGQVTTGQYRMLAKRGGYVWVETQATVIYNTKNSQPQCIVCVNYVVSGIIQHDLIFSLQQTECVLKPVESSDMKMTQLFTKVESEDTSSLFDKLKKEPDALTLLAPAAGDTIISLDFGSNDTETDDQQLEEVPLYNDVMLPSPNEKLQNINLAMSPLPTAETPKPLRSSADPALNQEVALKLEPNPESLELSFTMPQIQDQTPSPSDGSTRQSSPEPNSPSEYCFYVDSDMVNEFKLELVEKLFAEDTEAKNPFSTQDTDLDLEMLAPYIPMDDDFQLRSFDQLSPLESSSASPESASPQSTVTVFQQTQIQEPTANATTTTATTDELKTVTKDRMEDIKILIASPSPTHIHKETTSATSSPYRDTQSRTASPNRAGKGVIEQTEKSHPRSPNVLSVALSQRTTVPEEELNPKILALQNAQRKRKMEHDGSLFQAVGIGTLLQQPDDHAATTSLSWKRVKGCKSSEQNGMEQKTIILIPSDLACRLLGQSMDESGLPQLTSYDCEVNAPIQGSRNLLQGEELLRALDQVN
Sequence of Retinoic acid receptor RXR-alpha (Homo sapiens) (P19793 whole entry, looked up, the tested form may be a part): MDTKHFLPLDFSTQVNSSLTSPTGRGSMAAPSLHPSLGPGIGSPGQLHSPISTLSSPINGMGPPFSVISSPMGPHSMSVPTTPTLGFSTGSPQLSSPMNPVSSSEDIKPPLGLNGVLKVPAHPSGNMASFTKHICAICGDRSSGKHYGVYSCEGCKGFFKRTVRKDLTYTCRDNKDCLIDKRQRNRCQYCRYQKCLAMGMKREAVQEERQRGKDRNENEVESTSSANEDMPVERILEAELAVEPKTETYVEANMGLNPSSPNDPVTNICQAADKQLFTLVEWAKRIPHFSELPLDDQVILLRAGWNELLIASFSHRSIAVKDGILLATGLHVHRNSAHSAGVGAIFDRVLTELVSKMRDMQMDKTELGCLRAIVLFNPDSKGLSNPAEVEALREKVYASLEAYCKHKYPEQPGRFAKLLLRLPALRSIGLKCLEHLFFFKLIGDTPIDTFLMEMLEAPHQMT
Sequence of Heat shock factor protein 1 (Homo sapiens) (Q00613 whole entry, looked up): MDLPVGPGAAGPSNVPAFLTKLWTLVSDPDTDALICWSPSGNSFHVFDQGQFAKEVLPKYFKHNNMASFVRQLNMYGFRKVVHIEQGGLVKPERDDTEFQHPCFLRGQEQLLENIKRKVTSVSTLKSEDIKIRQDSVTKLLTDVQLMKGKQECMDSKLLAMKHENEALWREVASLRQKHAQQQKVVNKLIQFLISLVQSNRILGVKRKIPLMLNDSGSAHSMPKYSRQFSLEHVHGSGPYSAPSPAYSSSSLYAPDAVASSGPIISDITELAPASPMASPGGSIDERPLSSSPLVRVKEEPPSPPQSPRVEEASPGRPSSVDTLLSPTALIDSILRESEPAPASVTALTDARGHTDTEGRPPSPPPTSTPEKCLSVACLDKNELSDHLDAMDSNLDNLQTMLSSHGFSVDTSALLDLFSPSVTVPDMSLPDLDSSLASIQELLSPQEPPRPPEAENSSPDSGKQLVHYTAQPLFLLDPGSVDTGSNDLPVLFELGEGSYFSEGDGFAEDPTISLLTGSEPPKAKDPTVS
Sequence of Nuclear respiratory factor 1 (Homo sapiens) (Q16656 whole entry, looked up): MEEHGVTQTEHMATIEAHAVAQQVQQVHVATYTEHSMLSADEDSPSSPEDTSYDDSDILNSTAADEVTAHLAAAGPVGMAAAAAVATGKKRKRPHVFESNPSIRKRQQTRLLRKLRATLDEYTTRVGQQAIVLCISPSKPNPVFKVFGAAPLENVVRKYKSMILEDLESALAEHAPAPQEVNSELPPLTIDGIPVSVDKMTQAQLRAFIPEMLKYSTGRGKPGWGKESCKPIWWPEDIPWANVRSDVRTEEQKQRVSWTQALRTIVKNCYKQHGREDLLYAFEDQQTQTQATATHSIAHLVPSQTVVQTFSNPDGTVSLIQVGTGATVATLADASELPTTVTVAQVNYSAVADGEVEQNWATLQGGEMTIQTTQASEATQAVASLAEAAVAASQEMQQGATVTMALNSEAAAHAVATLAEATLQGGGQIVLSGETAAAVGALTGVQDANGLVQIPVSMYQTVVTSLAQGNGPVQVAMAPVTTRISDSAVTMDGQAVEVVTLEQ
Sequence of Cellular tumor antigen p53 (Homo sapiens) (P04637 whole entry, looked up): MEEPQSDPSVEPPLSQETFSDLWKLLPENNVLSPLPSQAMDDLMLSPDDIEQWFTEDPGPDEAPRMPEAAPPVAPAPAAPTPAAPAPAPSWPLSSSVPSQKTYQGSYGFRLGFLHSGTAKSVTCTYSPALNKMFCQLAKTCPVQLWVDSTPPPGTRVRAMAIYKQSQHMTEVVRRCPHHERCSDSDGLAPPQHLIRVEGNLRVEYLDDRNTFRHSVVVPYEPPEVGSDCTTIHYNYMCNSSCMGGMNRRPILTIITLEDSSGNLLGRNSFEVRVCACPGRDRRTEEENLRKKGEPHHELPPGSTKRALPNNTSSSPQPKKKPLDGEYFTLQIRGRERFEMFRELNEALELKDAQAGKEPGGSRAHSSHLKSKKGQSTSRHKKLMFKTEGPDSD

C=CCN(CC=C)C(=O)C(Cl)Cl
inactive: [1] | [2] | [3] | [4] | [5] | [6] | [7] | [8] | [9] | [10] | [11] | [12] | [13] | [14] | [15] | [16] | [17] | [18]

CC[N+](=O)[O-]
inactive: [1] | [3] | [5] | [6] | [7] | [8] | [9] | [10] | [11] | [19] | [20] | [12] | [13] | [15] | [16] | [17] | [18]

CC1(C)C(=O)NC(=O)NC1=O
inactive: [2] | [3] | [5] | [6] | [7] | [9] | [11] | [20] | [12] | [13] | [14] | [15] | [16] | [17]

Cc1ccc(C)c2ccccc12
inactive: [1] | [2] | [4] | [6] | [7] | [9] | [10] | [11] | [20] | [13] | [14]

CC(=O)C=Cc1ccccc1
inactive: [1] | [2] | [3] | [5] | [8] | [9] | [10] | [11] | [20] | [13] | [14]
active: [4] 81.1 µM | [6] 179 µM | [7] 152 µM

CC(C)(C)C(O)C(Oc1ccc(-c2ccccc2)cc1)n1cncn1 (configuration not stated)
active: [7] 59.6 µM | [8] 42 µM | [20] 53.9 µM
inactive: [3] | [5] | [9] | [10] | [19] | [12] | [13] | [14]

CC(C)[C@@H](C(=O)O[C@@H](C#N)c1cccc(Oc2ccccc2)c1)c1ccc(Cl)cc1
inactive: [1] | [2] | [7] | [8] | [9] | [10] | [11] | [19] | [20] | [12] | [13] | [15] | [16] | [17] | [18]

Nc1ccc([N+](=O)[O-])cc1N
inactive: [1] | [2] | [4] | [5] | [6] | [7] | [8] | [10] | [11] | [19] | [20] | [13] | [14] | [15] | [17] | [18]

C[C@]12CC[C@H](O)C[C@H]1CC[C@@H]1[C@@H]2C[C@@H](O)[C@]2(C)[C@@H](C3=CC(=O)OC3)CC[C@]12O
inactive: [1] | [2] | [9] | [10] | [11] | [19] | [20] | [14]
active: [3] 6.51 µM | [8] 2.73 µM | [13] 5.24 µM
